Measurements from the supplement of paper PMC10981050.
Values joined by “and” are separate entries in the source; they are usually repeats but may differ in a detail not shown here. Equal entries are not always repeated. Structures can show the parent of a compound that is named as a salt.

Experiments:
Assay in all cases: cell viability relative to vehicle control; higher = less cytotoxic
Settings in all cases: 10 µM
K562 = test system: K562
In short: (§1)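 After removal of identity-inconsistent compounds, the Selleck bioactive, kinase and epigenetic probe libraries were screened on CRISPR-edited mutant clones and isogenic wild-type clones of four leukaemia lines. Plates were 384-well, each well holding 2000 cells in 50 µL medium and receiving a single 10 µM acoustically dispensed dose. CellTiter-Glo luminescence was read 48 h later, after the supernatant was taken off. Genedata Screener was used to express viability as percent of the on-plate vehicle control.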

MARIMO = test system: MARIMO
In short: as §1

MOLM14 = test system: MOLM14
In short: as §1

OCI-AML2 = test system: OCI-AML2
In short: as §1

SMILES	cell viability (K562; SRSF2 genotype: SRSF2 P95H/wt)	cell viability (K562; SRSF2 genotype: SRSF2 wt/wt) [%]	cell viability (MARIMO; SRSF2 genotype: SRSF2 P95H/wt) [%]	cell viability (MARIMO; SRSF2 genotype: SRSF2 wt/wt) [%]	cell viability (MOLM14; SRSF2 genotype: SRSF2 P95H/wt) [%]	cell viability (MOLM14; SRSF2 genotype: SRSF2 wt/wt) [%]	cell viability (OCI-AML2; SRSF2 genotype: P95H/wt) [%]	cell viability (OCI-AML2; SRSF2 genotype: wt/wt) [%]
CCN(CC)C(=O)C1(c2ccccc2)CC1CN (stereo unspecified) [Milnacipran HCl]	96.3% and 102%	96.8	99.6	106	102	105	106	108
Nc1ncnc2c1C(=O)N(c1ccc([C@H]3CC[C@H](CC(=O)O)CC3)cc1)CCO2	107% and 104%	110	105	107	105	105	108	123
CC[C@@H]1/C=C(\C)C[C@H](C)C[C@H](OC)[C@H]2O[C@@](O)(C(=O)C(=O)N3CCCC[C@H]3C(=O)O[C@H](/C(C)=C/[C@@H]3CC[C@H](Cl)[C@H](OC)C3)[C@H](C)[C@@H](O)CC1=O)[C@H](C)C[C@@H]2OC [Pimecrolimus]	66% and 70.4%	64.5	80.5	70.7	65.7	67.3	58.1	57.8
CCCCc1oc2ccccc2c1C(=O)c1cc(I)c(OCCN(CC)CC)c(I)c1 [Amiodarone HCl]	70.3% and 74.5%	69.9	52.3	58.6	54.8	62.7	42.8	48.5
OC[C@@H](O)[C@@H](O)[C@H](O)[C@@H](O)CO [Sorbitol (Glucitol)]	101% and 105%	102	103	102	97.3	104	101	100
CC(C)c1cc2c(N3CCN(C4=NCC(C)(C)S4)CC3)ncnc2s1 [MI-3 (Menin-MLL Inhibitor)]	75.8% and 67.2%	67.3	75.4	55	72.2	72.3	40.6	45.1
C=C1[C@@H]2CC[C@@H](C2)C1(C)C [Camphene]	105% and 102%	106	102	111	95	108	98.5	97.1
O=C(O)Cc1ccc2c(c1)C(=O)c1ccccc1CO2 [Isoxepac]	104%	105	106	105	100	105	105	105
CC(C)(C)C#Cc1cc(N(C(=O)[C@H]2CC[C@H](C)CC2)[C@H]2CC[C@H](O)CC2)c(C(=O)O)s1 [Lomibuvir (VX-222, VCH-222)]	108% and 102%	107	113	115	109	106	124	120
O=C(O)C(O)Cc1ccc(O)c(O)c1 (stereo unspecified) [Sodium Danshensu]	98.7% and 92.4%	95.5	95.5	107	96.4	98.8	93.7	104
CC(C)(F)C[C@H](N[C@@H](c1ccc(-c2ccc(S(C)(=O)=O)cc2)cc1)C(F)(F)F)C(=O)NC1(C#N)CC1 [Odanacatib (MK 0822)]	98.7% and 103%	93.4	94.5	102	104	104	101	102
CC1(C)C=Cc2cc(-c3coc4cc(O)ccc4c3=O)ccc2O1 [Corylin]	78.5% and 85.9%	85.4	70.9	69.7	97	97.4	56.4	60.8
Cc1ccc(-n2[nH]c(C)c(N=Nc3cccc(-c4cccc(C(=O)O)c4)c3O)c2=O)cc1C [Eltrombopag olamine]	76% and 80.3%	69.3	54.9	69	75.4	68.5	66.3	60.3
CN(C)c1ccc(C(=O)NCCCCCCC(=O)NO)cc1	1.52% and 16.7%	6.13	6.98	14.2	1.22	0.66	2.92	6.46
NC(=O)[C@H](CCCN=C(N)CCl)NC(=O)c1ccccc1 [Cl-amidine]	101% and 98%	95.7	101	97.2	98.4	99	111	102
Cc1cc(OCc2nnc(SC3CCCC3)n2-c2cccnc2)ccc1-c1ccc(S(C)(=O)=O)cc1	0.65% and 0.74%	1.74	0.85	1.72	0.25	0.26	0.24	0.79
C=C[C@@H]1C[C@]1(NC(=O)[C@@H]1C[C@@H]2CN1C(=O)[C@H](C(C)(C)C)NC(=O)O[C@@H]1C[C@H]1CCCCCc1nc3ccc(OC)cc3nc1O2)C(=O)NS(=O)(=O)C1CC1 [Grazoprevir]	96.2% and 101%	93.4	115	123	111	105	116	115
CC(C)(C)c1nc(-c2ccc(NC(=O)Nc3cccc(C(F)(F)F)c3)c3ccccc23)c2c(N)nccn12 [kira6]	10.9% and 7.91%	12.4	28.8	28.4	1.58	3.37	8.47	16.5
COc1cc2c(cc1O)CC[n+]1cc3c(OC)c(OC)ccc3cc1-2 [Jatrorrhizine]	91.4% and 98.7%	95.8	107	103	101	99.8	105	98.2

SMILES	cell viability (K562; SRSF2 genotype: SRSF2 P95H/wt)	cell viability (K562; SRSF2 genotype: SRSF2 wt/wt) [%]	cell viability (MARIMO; SRSF2 genotype: SRSF2 P95H/wt) [%]	cell viability (MARIMO; SRSF2 genotype: SRSF2 wt/wt) [%]	cell viability (MOLM14; SRSF2 genotype: SRSF2 P95H/wt) [%]	cell viability (MOLM14; SRSF2 genotype: SRSF2 wt/wt) [%]	cell viability (OCI-AML2; SRSF2 genotype: P95H/wt) [%]	cell viability (OCI-AML2; SRSF2 genotype: wt/wt) [%]
OCC1(O)COc2cc(O)ccc2-c2cc(O)c(O)cc2C1 (stereo unspecified) [Protosappanin B]	93.9% and 95.9%	95.7	100	97.1	102	96.2	97.3	99.5
CCC(C)(Oc1ccc(C2(c3ccc(OC(C)(CC)C(=O)O)cc3)CCCCC2)cc1)C(=O)O (stereo unspecified) [Clinofibrate]	95.4% and 93.2%	93.7	92.4	102	93.8	96.6	90.4	102
Cc1ccccc1C(OCCN(C)C)c1ccccc1 (stereo unspecified) [Orphenadrine citrate (Norflex)]	96.7% and 92%	91.3	79.7	97.3	93.3	98.1	83.2	95
O=C(O)c1cc(=O)c2c(OCC(O)COc3cccc4oc(C(=O)O)cc(=O)c34)cccc2o1 [Disodium Cromoglycate]	93.6%	95	94.8	98.5	94	94.4	92.8	99
C=C1CCOC1=O [2-Methylenebutyrolactone]	106% and 101%	104	97.3	105	88.6	107	125	126
CO/N=C(\C(=O)N[C@@H]1C(=O)N2C(C(=O)O)=CCS[C@H]12)c1csc(N)n1 [Ceftizoxime]	99.2% and 101%	110	96.1	98.9	104	103	111	98.5
CCOCc1nc2c(N)nc3ccccc3c2n1CC(C)(C)O [Resiquimod]	94.5% and 96%	92.3	86	87.6	97.1	96.1	95.8	98.8
Cn1c2ccccc2c2c3c(c4c5ccccc5n(CCC#N)c4c21)CNC3=O	104% and 99.7%	97.7	85.5	93.9	42.6	36.8	62.8	65.6
CC(CCc1ccccc1)NCC(=O)c1ccc(O)c(C(N)=O)c1 (stereo unspecified) [Labetalone hydrochloride]	92.1% and 89.7%	108	96.7	102	108	104	99.7	108
NCCc1ccc(O)c(O)c1 [Dopamine hydrochloride (Inotropin)]	89% and 91.3%	93.1	88.6	103	80.9	100	99.9	105
Cc1cc(=O)[nH]c(=S)[nH]1 [Methylthiouracil]	99.3% and 106%	90.5	96.7	107	99.9	103	95.5	104
O=C(O)/C=C/c1ccc(Cn2ccnc2)cc1 [Ozagrel HCl]	97.6%	96.3	92.8	109	98.8	103	92.6	105
CO/N=C(\C(=O)N[C@@H]1C(=O)N2C(C(=O)[O-])=C(C[N+]3(C)CCCC3)CS[C@H]12)c1csc(N)n1 [Cefepime Dihydrochloride Monohydrate]	101% and 102%	106	96.3	109	105	107	104	113
Cc1cccc(C)c1NC(=O)C1CCCCN1C (stereo unspecified) [Mepivacaine HCl]	105% and 102%	111	106	95.3	96.5	102	108	99
COc1cc2c(Oc3ccc4[nH]c(C)cc4c3F)ccnc2cc1OCC1(N)CC1 [Anlotinib (AL3818) dihydrochloride]	19.7% and 32.9%	24.9	5.61	5.93	9.28	3.53	17.5	17.3
O=C1C(Cl)=C(N2CCOCC2)C(=O)N1c1ccc(Cl)c(Cl)c1	97.9% and 96%	97.4	88.2	109	87	94	83.3	96.4
CN1CCC(=C2c3ccccc3C=Cc3ccccc32)CC1 [Cyproheptadine hydrochloride (Periactin)]	90.8% and 86.3%	83	77.3	89	72.5	91.5	81.1	85
COC[C@H]1C[C@@H](c2nc(-c3ccc4c(c3)COc3cc5c(ccc6nc([C@@H]7CC[C@H](C)N7C(=O)[C@@H](NC(=O)OC)C(C)C)[nH]c65)cc3-4)c[nH]2)N(C(=O)[C@H](NC(=O)OC)c2ccccc2)C1 [Velpatasvir]	95.6% and 98.5%	87.6	88.2	91.6	90.1	93.5	98	93.6
